# From the supplement of paper PMC3334620
# The full ranking holds about 33,000 sequences; the median of “E-score (-0.5 to 0.5)” is about -0.013, and the highest 2% start at about 0.3. The sample as a whole holds a higher share of the highest values than the screen did.
# Molecular target: T1, Msn1 (UniProt P22148)
# T1 sequence: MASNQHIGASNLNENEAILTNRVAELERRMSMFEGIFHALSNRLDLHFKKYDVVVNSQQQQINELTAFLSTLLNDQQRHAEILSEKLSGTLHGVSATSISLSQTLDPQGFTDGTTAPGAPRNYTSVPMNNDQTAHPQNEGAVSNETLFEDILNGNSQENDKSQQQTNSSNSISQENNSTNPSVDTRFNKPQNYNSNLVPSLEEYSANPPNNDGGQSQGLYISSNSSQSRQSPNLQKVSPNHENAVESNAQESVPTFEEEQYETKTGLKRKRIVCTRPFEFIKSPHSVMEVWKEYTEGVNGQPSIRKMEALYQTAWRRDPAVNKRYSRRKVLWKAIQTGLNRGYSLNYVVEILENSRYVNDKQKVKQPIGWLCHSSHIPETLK
# Experiment: PBM E-score (8-mer binding enrichment) (E-score (-0.5 to 0.5)); higher = stronger / more preferred TF binding
# Conditions: protein concentration: 200 nM; construct: GST-full length
# Procedure, shortened: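 Bound GST-tagged yeast transcription factors, applied at about 100-200 nM to double-stranded universal all-10-mer Agilent arrays, were detected with fluorescent anti-GST. Scans were normalised with masliner. A modified Wilcoxon-Mann-Whitney statistic, the E-score, was assigned to each ungapped eight-base word pooled with its reverse complement by the Universal PBM Analysis Suite.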
row,Sequence,PBM E-score
1,TGCGACCA,0.0994
2,CACATGCC,0.0209
3,GAGACAAA,0.442
4,AATCGAAT,0.047
5,TCACAAAA,0.119
6,TCGGACGA,0.199
7,TCAGGAGA,-0.0143
8,ACAACGGG,0.161
9,CTAGTACA,0.308
10,CGGGACAC,0.376
11,CCTTTGTC,0.367
12,ATTGTCGC,0.344
13,ACCTTCCA,-0.119
14,CTCGGACC,0.165
15,AGTCCGGA,0.267
16,AATGTCGC,0.398
17,GACCCCCA,-0.377
18,CCACGTGG,-0.276
19,CGTACATA,0.296
20,ACAATGTG,0.0288
21,ATCGACCC,-0.11
22,GAGCTCGC,-0.0509
23,GTGACAAA,0.423

row,Sequence,PBM E-score
1,AAACGAGC,-0.0279
2,ATTTAATG,0.202
3,CATACTCA,0.0936
4,GACATAAC,0.396
5,CAGAGGAC,0.0901
6,AGGGAGGG,-0.283
7,GCCTTTCA,-0.179
8,CACGCCAC,-0.127
9,AGGACAGC,0.078
10,AGACAACC,0.208
11,GACAGGAC,0.17
12,ATCGTGCC,0.0402
13,AAGTCACA,0.127
14,GTCCTAAA,0.365
15,AAGTGTCC,0.366
16,AGTGTCTG,0.154
17,CTTTGTTA,0.215
18,ACGCTAAT,-0.223
19,AAACGCCT,-0.0244
20,GGAAAGAC,-0.0443
21,ACCTCCTG,-0.169
22,GACAAAGA,0.404
23,ACTATACC,0.0929

row,Sequence,PBM E-score
1,GTACGAAC,0.311
2,CCGACATC,0.0379
3,CCTCAAGC,-0.277
4,CGTGGACC,-0.0578
5,ACACGGAA,0.166
6,GTTGAATA,0.0705
7,CGATACCG,-0.0866
8,TAGTACAA,0.321
9,CACGGACC,0.0127
10,ACACAATA,0.15
11,TCCGACAA,0.372
12,ATCCTAAA,-0.0285
13,ACATAAAG,0.224
14,TAAGACCA,-0.13
15,CTACGAAC,0.0953
16,CATTACGG,0.0771
17,CATTGGGG,-0.125
18,ATCCAGGA,-0.015
19,AAAGATAT,0.113
20,CTTTGTCC,0.485
21,CACATTCC,0.0503
22,CTGTCCCA,0.281
23,TACGGGGA,-0.11

row,Sequence,PBM E-score
1,CTTTGTTC,0.0603
2,GAGGACAC,0.398
3,GGCCAAAA,0.00072
4,TCTGGAAA,-0.0457
5,ACAAAAGG,0.229
6,TAAGTTAA,-0.0568
7,CCATGTCC,0.434
8,ATAGACAA,0.41
9,CGACGCCG,0.0839
10,GCGCGCGC,0.333
11,GTGTCGTA,0.228
12,AACATAAC,0.0281
13,ACAAGTCG,0.0205
14,TAGGCCTA,-0.0564
15,ATGTCTCC,0.302
16,AGTATGTC,0.353
17,AAACAAAA,0.127
18,CTACAAAA,0.0933
19,AAAGATCC,-0.12
20,CGCAGACG,0.0312
